The source made the active and inactive calls. How the source made its calls: active means hit-call score of the fitted dose curve at least 0.9, where 1 is the maximum; inconclusive means response in the unintended direction; inactive means score below 0.9.

In the assay the test system is IYD (gene 389434). The assay can be described thus: CCTE_GLTED_hIYD: CCTE's human Iodotyrosine Deiodinase (xIYD) Inhibition Assay, Great Lakes Toxicology and Ecology Division (GLTED) Lab (AID 2284317). The protocol: CCTE_GLTED_hIYD is a cell-free, single-readout assay that uses human iodotyrosine deiodinase (hIYD) enzyme produced with baculovirus-insect cell system. The assay is based on iodide release measured by the Sandell-Kolthoff method and is run in 96-well plate format with assay plates run in triplicate (n=3) with measurements taken at 3 hours after chemical dosing. Platewise-normalization was used based on positive control (3-Nitro-L-tyrosine, MNT) and negative/solvent controls (DMSO, NaOH).CCTE_GLTED_hIYD is the assay component measured from the CCTE_GLTED_hIYD assay. It measures substrate involved in regulation of catalytic activity using spectrophotometry. The assay measures the deiodination activity of human IYD on the substrate monoiodotyrosine (MIT). After 3h incubation of substrate, enzyme, and test chemical, the components are applied to a 96-well Dowex column. Free iodide is not retained by the column and is separated from interfering assay components. The free iodide is measured by the Sandell-Kolthoff reaction in which the rate of reduction of cerium (Ce+4 to Ce+3) by arsenic (As+3 to As+5) is increased by the presence of iodide. This is observed as the loss of yellow color in the reaction and the quantified by the change in absorbance at 420 nm. The change in reaction rate is proportional to the amount of iodide present.Data from the assay component CCTE_GLTED_hIYD was analyzed at the assay endpoint CCTE_GLTED_hIYD in the positive analysis fitting direction relative to DMSO as the negative control and baseline of activity. Using a type of enzyme reporter, loss-of-signal activity can be used to understand iodotyrosine deiodinase activity. To generalize the intended target to other relatable targets, this assay endpoint is annotated to the 'dehalogenase' intended target family, where the subfamily is 'iodotyrosine deiodinase'.
Human thyroxine binding globulin (TBG) assay, developed at Great Lakes Toxicology and Ecology Division (GLTED) within the EPA's Center for Computational Toxicology and Exposure (CCTE), is designed to test the chemicals' ability to displace T4 from the TBG protein. The method used was largely based on Montano et al. (2012). This work describes the utilization of ANSA fluorescence when bound to the protein to approximate binding affinity of chemicals through a reduction of fluorescence when ANSA is displaced. This assay was conducted in 96-well plates with an incubation at 4C for 2 hours in a final volume of 200 uL. Final assay conditions included 0.0625 uM TBG, 0.6 uM ANSA, and 0.5% DMSO in 0.1 M phosphate buffer, pH=7.5.
Turning to `CCCCCCCCCCCC[N+](C)(C)C`, the molecule was classed as inactive.

Turning to `CN(C)c1ccc(C(=C2C=CC(=[N+](C)C)C=C2)c2ccc(N(C)C)cc2)cc1`, the molecule was classed as inactive.

In the case of `CC(C)(c1cc(Br)c(O)c(Br)c1)c1cc(Br)c(O)c(Br)c1`, the AC50 (in general, the midpoint of the concentration-response curve, whichever way the signal moves) is 66.2 µM (active).

As to `CCCCCCCCOC(=O)c1cc(O)c(O)c(O)c1`, the AC50 is 77 µM (active).

As to `CN(C[C@@H](CC[N+]12CCC(C3CCCCC3)(CC1)CC2)c1ccc(Cl)c(Cl)c1)C(=O)c1cc(C(F)(F)F)cc(C(F)(F)F)c1`, the AC50 is 45.2 µM (active).

Turning to `Clc1cc(Cl)c2c(c1)N=C1CCCCCN1C2`, the molecule was classed as inactive.

In the case of `CC(C)(C)c1csc(-c2cc3cc(OCc4ccccc4CC(=O)O)ccc3o2)n1`, the AC50 is 68.7 µM (active).

On to `CCOC(=O)O[C@H](C)OC(=O)c1ccc2c(c1)cc(C(=O)NC1CCN(C(C)C)CC1)n2Cc1cc(-c2ccc(Cl)s2)on1`, for which the AC50 is 56.4 µM (active).

As for `Cc1oc2c(NC(=O)c3c(Cl)cccc3Cl)cccc2c1C(C)(C)O`, the molecule was called inactive.

With `CCN(Cc1cccc(S(=O)(=O)O)c1)c1ccc(C(=C2C=CC(=[N+](CC)Cc3cccc(S(=O)(=O)O)c3)C=C2)c2ccccc2S(=O)(=O)[O-])cc1`, the concentration at half-maximal activity (AC50) is 100 µM (active).

On to `O=c1c(-c2ccc(O)cc2)coc2cc(O)cc(O)c12`, for which the result was inactive.

The values above are taken from PubChem BioAssay (EPA / NIEHS).
